Pf growth 96h – Primary qHTS for delayed death inhibitors of the malarial parasite plastid, 96 hour incubation. P. falciparum luciferase reporter growth, 96 h. Potency, µM (series often up to 28.7 µM), actives largely listed as inhibitors. 320,000 tested, 6.9% active
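Two parasite generations (96 h, 37 C, 5% CO2) of compound exposure in infected erythrocytes (0.05% parasitemia, 2% hematocrit). Luciferase-reporter P. falciparum; decreased luminescence indicates inhibited growth, aimed at apicoplast-acting delayed death.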
Pf growth 48h – Primary qHTS for delayed death inhibitors of the malarial parasite plastid, 48 hour incubation; P. falciparum luciferase growth in erythrocytes, 48 h; Potency, µM (titrated, usually from 28.7 µM), most hits filed as inhibitors; 310,000 tested, 5.9% active; AID 504832, 2011
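Compounds are pin-transferred into medium, infected erythrocytes (2% hematocrit, 0.1% parasitemia final) are added, and plates sit one parasite generation at 37 C in 5% CO2. Detection reagent is then added and luminescence measured.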
Cycloheximide cs – Cycloheximide Counterscreen for Small Molecule Inhibitors of Shiga Toxin. cell reporter, cycloheximide protein synthesis inhibition counterscreen. 300,000 tested, 12% active. max response, %; in the data active = max response mostly above about 13%, no sharp cut-off; inactive = mostly below about 14%; also: read at 38.3 µM for the half of the compounds with a filed dose
NS1 inh – qHTS Assay for Inhibitors of Influenza NS1 Protein Function. Potency, µM (highest dose often 46.1 µM). 270,000 tested, 0.4% active. AID 2326, 2010; calls by dose curve; also: actives are rising curves; nearly all actives have a fitted effect of over 50% in size
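Recovery from NS1-induced slow growth read by OD600 in budding yeast switched to galactose assay medium (pH 6.0, -URA) at 1:100 dilution. Compound 23 nl per well; the matching strain lacking NS1 serves as control.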
Shiga toxin inh – A qHTS for Small Molecule Inhibitors of Shiga Toxin; Vero cells, Shiga toxin protein synthesis inhibition reporter; inhibition, % at 38.7 µM; 290,000 tested, 9.2% active; in the data active = inhibition mostly above about 28%, no sharp cut-off; inactive = mostly below about 43%
Sm TGR inh – qHTS Assay for the Inhibitors of Schistosoma Mansoni Peroxiredoxins | Schistosoma mansoni thioredoxin glutathione reductase (TGR), Q962Y6 | purified TGR, DTNB reduction, TNB absorbance 405 nm | Potency, µM (titrated, usually from 114 µM), actives largely listed as inhibitors | 360,000 tested, 3% active | AID 485364, 2010; also: nearly all actives have a fitted effect of over 60% in size
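TGR 20 nM + NADPH 100 uM (dispensed conc.), cpd preinc 15 min RT; start with NADPH (500 uM addition) then DTNB (15 mM addition). Kinetic TNB absorbance, 405 nm filter. Four-parameter Hill fit across titration.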
Hits are given with their value; - = inactive; ? = inconclusive; . = no result shown; [ ] = another dose, or the depositor's remark. Most compounds without a hit are left out; they make up all but 21% or so of the library. Unless noted, calls follow the shape of the dose curve; as a rule, active = well fitted curve in the direction sought with a large enough effect; inconclusive = small, poorly fitted or top-dose-only effect, or another doubt; inactive = no such curve, though single readings can be large; an effect the other way counts as inactive or inconclusive.

SMILES | Pf growth 96h | Pf growth 48h | Cycloheximide cs | NS1 inh | Shiga toxin inh | Sm TGR inh
CCOC(=O)c1ccc(NC(=O)CNC(=O)C2CCCCC2)cc1 | - | - | - | ? | - | -
C=CCN1CCN(C(=O)c2ccc(-c3ccccc3)cc2)CC1 | 1.3µM | - | - | - | - | -
COc1cccc2[nH]c(C(=O)NCC3CCCO3)cc12 (configuration not stated) | - | - | - | - | - | -
Oc1ccc(Cl)cc1CNCc1ccc(F)cc1 | 5.2µM | 5.2µM | . | . | . | -
CCC1=C(OC(=O)N(CC)CC)N2C(=O)OC(=NCc3ccccc3)[C@]2(C)[C@H]2C1=CC[C@H]1C(=O)N(CC)C(=O)[C@H]12 | ? | 12µM | - | - | - | -
Cc1cccc(C)c1NC(=O)C(NC(=O)c1ccccn1)c1ccccc1[N+](=O)[O-] (configuration not stated) | ? | - | - | - | - | -
O=[N+]([O-])c1ccc(C(O)CN2CCN(Cc3ccccc3)CC2)cc1 (configuration not stated) | ? | ? | - | - | - | -
COc1ccc(-c2cc(C(=O)NNC(=O)c3csc(N4CCOCC4)n3)c3ccccc3n2)cc1 | ? | ? | . | . | . | -
CCOC(=O)C1(CC2CCCCO2)CCN(Cc2nc3ccccc3nc2C)CC1 (configuration not stated) | 11.7µM | ? | - | - | - | -
NC(=O)c1ccc(-c2ccccc2F)cc1 | - | - | 16.5 | - | 41.2 | -
CCc1ccc(Nc2n[n+](-c3ccccc3)c(-c3ccc(SC)cc3)s2)cc1 | 4.65µM | ? | 33.3 | - | 34.2 | -
COc1ccc(S(=O)(=O)N(Cc2ccccc2)Cc2nc3ccccc3c(=O)[nH]2)cc1 | - | ? | - | - | - | ?
CCOC(=O)c1c(-c2ccc(C)s2)csc1NC(=O)c1ccco1 | . | - | - | - | - | -
CSc1nnc(-c2ccccc2)c(-c2ccccc2)n1 | ? | 11.7µM | - | - | - | -
COc1ccc(C(=O)Oc2ccc(=O)n(-c3ccccc3)n2)cc1 | - | - | - | - | - | -
CC(C)NCC(O)Cn1c2c(c3ccccc31)CCc1c-2cnn1-c1ccccc1 (configuration not stated) | ? | 2.9µM | - | - | - | -
CC(Oc1ccc(Br)cc1)C(=O)Nn1c(=S)[nH]c2ncccc2c1=O (configuration not stated) | - | - | - | - | - | -
CCOC(=O)c1sc(NC(=O)c2ccc(OC(C)=O)cc2)nc1C | ? | - | 21 | - | 56 | .
Cc1cc(Br)cc(C)c1NC(=O)c1cnc2ccccn2c1=O | . | . | . | . | . | -
CC1CC1C(=O)Nc1nc(-c2ccccn2)cs1 (configuration not stated) | 3.7µM | . | 21.6 | - | - | -
COc1cccc(/C=N/NC(=O)c2ccc3nc[nH]c3c2)c1 | - | - | - | - | - | -
S=C(NCc1ccc(Cl)cc1)Nc1ccncc1 | - | 13µM | - | - | - | 35µM
O=C(Nc1cccc([N+](=O)[O-])c1)Nc1cccc([N+](=O)[O-])c1 | ? | ? | - | . | - | -
Cc1ccc2c(c1)N(C(=O)NCc1ccccc1)CCO2 | . | . | . | . | . | -
CC(C)n1cnc2cc(NCc3ccccc3O)ccc21 | - | - | 51.7 | - | 86.2 | -
SMILES | Pf growth 96h | Pf growth 48h | Cycloheximide cs | NS1 inh | Shiga toxin inh | Sm TGR inh
CC(/C=N/n1c(-c2n[nH]c3c2CCC3)n[nH]c1=S)=C\c1ccco1 | - | - | - | - | - | 35µM
Fc1ccccc1-n1cc(-c2ccccc2)[nH]c1=S | - | - | 29 | . | - | -
Cc1nn(CC(=O)NCc2ccc(N(C)C)cc2)c(=O)c2nn(-c3ccccc3)c(C)c12 | . | . | . | . | . | -
CCOc1ccccc1C1N=C(N)Nc2nc3ccccc3n21 (configuration not stated) | . | . | . | . | . | -
CCc1ccc(S(=O)(=O)ON2C(=O)c3ccccc3C2=O)cc1 | - | - | - | - | - | 1.4µM
Cc1ccc(-c2nc3ccc(C(=O)O)cc3nc2-c2ccc(C)cc2)cc1 | - | - | - | - | - | -
OC(COc1ccc(F)cc1Cl)CN1CCC(Cc2ccccc2)CC1 (configuration not stated) | ? | 11.7µM | - | - | - | -
CC(C)C[C@H](CO)Nc1nc(Nc2cccc(Cl)c2)c2ncn(C(C)C)c2n1 | ? | ? | 23 | - | 42 | -
O=C(C1=C(O)C(=O)N(CCN2CCOCC2)C1c1cccc(Br)c1)c1cc2ccccc2o1 (configuration not stated) | - | - | - | - | - | -
COc1ccccc1CNC(=O)CCCn1nc(C)c2c(C)n(-c3ccccc3)nc2c1=O | 12µM | - | - | - | - | -
Cc1cc(/C=N/NC(=O)c2ccccc2F)c(C)n1-c1ccccc1 | - | - | 25 | . | 67 | -
O=C(COc1coc(CN2CCc3ccccc3C2)cc1=O)Nc1cccc(F)c1 | 4.65µM | - | . | . | . | -
Cc1ccc(NC(=O)Cn2ccc(=O)[nH]c2=O)cc1 | - | - | 30 | - | - | -
CCOC(=O)Cn1c(C)[n+](CC(=O)c2ccccc2)c2ccccc21 | 5.2µM | ? | - | - | - | -
O=C(Nc1nnc(-c2ccccc2)o1)NC1CCCCC1 | 3.7µM | 12µM | - | - | - | -
CC(CCc1ccccc1)NC(=O)CN1C(=O)NC2(CCCCC2)C1=O (configuration not stated) | - | - | - | . | - | -
O=C(CN1CCN(c2ccc(F)cc2)CC1)c1cccs1 | - | - | - | - | - | 14.1µM
COc1ccc(-c2nc(CSCC(=O)NCc3ccccc3Cl)c(C)o2)cc1OC | . | . | . | . | . | -
COC(=O)[C@H]1[C@H]2C[C@@H]3c4[nH]c5cc(OC)ccc5c4CCN3C[C@H]2C[C@@H](OC(=O)c2cc(OC)c(OC)c(OC)c2)[C@@H]1OC | 1.7µM | 1.5µM | . | ? | . | -
O=C(Nc1ccc(Cl)cn1)Nc1ccccc1F | - | - | - | - | 53 | -
Nc1nc2ncc(-c3ccsc3)c(N)n2n1 | - | - | - | . | - | -
COc1cccc(CNC(=O)C(=O)NCCC2CCCCN2S(=O)(=O)c2cccs2)c1 (configuration not stated) | ? | ? | . | . | . | -
CCOC(=O)Cc1csc(NC(=S)NC(=O)c2cc(OC)cc(OC)c2)n1 | - | - | - | - | - | -
CC/C(=N\NC(=O)c1nnn(-c2nonc2N)c1CN(C)c1ccccc1)c1ccccc1 | - | - | - | - | - | -
CCc1ccccc1NC(=O)CSc1nc2c(oc3ccccc32)c(=O)n1-c1ccccc1F | . | . | . | . | . | -
SMILES | Pf growth 96h | Pf growth 48h | Cycloheximide cs | NS1 inh | Shiga toxin inh | Sm TGR inh
O=C(NNC(=S)Nc1ccccc1)c1cccc(Br)c1 | - | . | 26 | - | - | -
Clc1cccc(CN2CCCCCC2)c1 | - | - | - | - | - | -
O=C(c1ccncc1)c1nccn1-c1ccccn1 | 13µM | - | - | - | - | -
COc1cc2[nH]c(=O)n(CCCCCC(=O)N3CCN(c4ccccc4)CC3)c(=O)c2cc1OC | - | 7.4µM | - | - | - | -
C=CCn1c(SCC(=O)c2ccc(CNC(C)=O)o2)nc2ccccc2c1=O | 15µM | . | - | - | - | ?
Cc1ccc2cccc(OC(=O)/C=C\c3ccccc3)c2n1 | ? | - | - | - | - | -
Cc1cc(N2CCCCCC2)nc2ccccc12 | ? | - | - | - | - | -
COc1cc(SC)ccc1C(=O)Nc1c(Cl)cncc1Cl | - | - | - | - | - | -
O=C(NCc1cccnc1)c1cc(-c2cccs2)on1 | . | - | 60 | - | 37 | -
